Results on 16 compounds are retold here after PubChem BioAssay (Tox21).

A number with no mark means an inactive call. Inconclusive results are not listed. The source made the active and inactive calls. Unless noted, the call rests on the fitted dose curve; in most records, active means well fitted curve in the direction sought with a large enough effect in the repeat runs; inconclusive means weak or mixed curves; inactive means no such curve, though single readings can be large; an effect the other way counts as inactive or inconclusive.

A short description of test [1]: qHTS assay to identify small molecule antagonists of the glucocorticoid receptor (GR) signaling pathway - cell viability counter screen (AID 720693; further: nearly all actives have a fitted effect of over 55% in size). (qHTS replaces the single test concentration by a dilution series.)
Test [2] is described as follows: qHTS assay for identifying genotoxic compounds that show differential cytotoxicity against isogenic chicken DT40 cell lines with known DNA damage response pathways - Rev3 mutant cell line (AID 743014). Further: nearly all actives have a fitted effect of over 55% in size. Further: potency means the concentration at half of the fitted maximal effect.
The nature of test [3]: qHTS assay to identify small molecule antagonists of the androgen receptor (AR) signaling pathway using the MDA cell line - cell viability counter screen (AID 743041; further: nearly all actives have a fitted effect of over 45% in size). Summed up:
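Using the breast carcinoma line MDA-kb2 AR-luc, test chemicals were co-incubated with R1881 for 16 h; CellTiter-Fluor reagent, added at 15.5 h, provided a fluorescence measure of live cells.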

Test [4] can be described thus: qHTS assay to identify small molecule antagonists of the thyroid receptor (TR) signaling pathway - cell viability counter screen (AID 743064). Further: nearly all actives have a fitted effect of over 50% in size. Further: potency means the concentration at half of the fitted maximal effect. Summed up: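 Counter screen for cytotoxicity: compound plus T3 (1 nM final) on GH3.TRE-Luc cells, 23.5 h at 37 °C, then fluorescence viability readout with CellTiter-Fluor.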
In test [5] the test system is thyroid hormone receptor (rat, GH3 cells). The test can be described thus: qHTS assay to identify small molecule agonists of the thyroid receptor (TR) signaling pathway (AID 743066; calls by dose curve).
The nature of test [6]: qHTS assay to identify small molecule antagonists of the estrogen receptor alpha (ER-alpha) signaling pathway - cell viability counter screen (AID 743074; calls by dose curve; further: nearly all actives have a fitted effect of over 45% in size).
The nature of test [7]: qHTS assay to identify small molecule antagonists of the estrogen receptor alpha (ER-alpha) signaling pathway using the BG1 cell line - cell viability counter screen (AID 743081).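 Further: compound given together with 17beta-estradiol as the ER stimulus; nearly all actives have a fitted effect of over 45% in size.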
The target of a further test is Aromatase (Homo sapiens) (UniProt P11511). Description: qHTS assay to identify aromatase inhibitors (AID 743083). Further: nearly all actives have a fitted effect of over 55% in size. Further: potency means the concentration at half of the fitted maximal effect.
The nature of test [8]: qHTS assay for identifying genotoxic compounds that show differential cytotoxicity against isogenic chicken DT40 cell lines with known DNA damage response pathways - wild type cell line (AID 743012). Further: nearly all actives have a fitted effect of over 60% in size. Further: potency means the concentration at half of the fitted maximal effect. Put shortly:
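Luminescent ATP viability signal (CellTiter-Glo, 30 min RT) recorded after wild type DT40 cells were incubated with compounds for 40 h at 37 C/5% CO2.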

A short description of test [9]: qHTS assay to identify small molecule antagonists of the androgen receptor (AR) signaling pathway - cell viability counter screen (AID 743033; further: nearly all actives have a fitted effect of over 45% in size).
Test [10] deals with Androgen receptor (Homo sapiens) (UniProt P10275). The test can be described thus: qHTS assay to identify small molecule antagonists of the androgen receptor (AR) signaling pathway (AID 743035; active means well fitted inhibition curve with a large enough effect in the signal ratio in the repeat runs, not every such curve was filed as active; the % refers to the signal ratio). Put shortly: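 Quantitative HTS of the Tox21 10K library used HEK293 AR-UAS-bla cells stimulated with R1881 alongside compound for 16 h at 37C, followed by beta-lactamase FRET detection (LiveBLAzer B/G, 2 h, RT).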

The target is the same in test [11]. The test can be described thus: qHTS assay to identify small molecule agonists of the androgen receptor (AR) signaling pathway using the MDA cell line (AID 743040; further: nearly all actives have a fitted effect of over 20% in size; further: potency means the concentration at half of the fitted maximal effect). Put shortly:
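Stable MMTV-luciferase reporter in MDA-kb2 cells; note the promoter carries GR as well as AR response elements. 16 h compound treatment, 37C, 0% CO2; ONE-Glo luminescence endpoint.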

The target is the same in test [12]. The test can be described thus: qHTS assay to identify small molecule antagonists of the androgen receptor (AR) signaling pathway using the MDA cell line (AID 743042; further: nearly all actives have a fitted effect of over 55% in size). Put shortly:
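Antagonist mode: compounds plus R1881 agonist added to MDA-kb2 AR-luc cells, incubated 16 h at 37C. Luciferase reporter luminescence quantified, with multiplexed CellTiter-Fluor readout for cell viability.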

Test [13] is described as follows: qHTS assay to identify small molecule antagonists of the thyroid receptor (TR) signaling pathway (AID 743065). Further: nearly all actives have a fitted effect of over 55% in size. Put shortly:
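Antagonism measured as loss of luciferase signal in GH3 cells stably carrying a TRE-luciferase reporter, co-treated with compound and T3 (1 nM final) for 23.5 h at 37 C. Viability was read in the same well by CellTiter-Fluor.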

Test [14] in a line: qHTS assay for identifying genotoxic compounds that show differential cytotoxicity against isogenic chicken DT40 cell lines with known DNA damage response pathways - Rad54/Ku70 mutant cell line (AID 743015). Further: nearly all actives have a fitted effect of over 60% in size. Further: potency means the concentration at half of the fitted maximal effect.
The target in test [15] is Estrogen receptor (Homo sapiens) (UniProt P03372). The test can be described thus: qHTS assay to identify small molecule antagonists of the estrogen receptor alpha (ER-alpha) signaling pathway (AID 743069; active means well fitted curve in the direction sought with a large enough effect in the signal ratio in the repeat runs, not every such curve was filed as active; the % refers to the signal ratio). Summed up: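 Fluorescence intensity from a beta-lactamase FRET substrate served as the read-out. Cells: HEK293 with stably integrated ER-alpha-UAS-bla reporter. Agonist 17beta-estradiol was co-added with compounds; incubation 18 hr at 37C, substrate 2 hr at room temperature.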

Test [16] shares this target. The test can be described thus: qHTS assay to identify small molecule agonists of the estrogen receptor alpha (ER-alpha) signaling pathway (AID 743075; calls by dose curve).
The target is the same in test [17]. The test can be described thus: qHTS assay to identify small molecule agonists of the estrogen receptor alpha (ER-alpha) signaling pathway using the BG1 cell line (AID 743079). Further: nearly all actives have a fitted effect of over 20% in size. Further: potency means the concentration at half of the fitted maximal effect. Conditions: BG1Luc4E2 cells, ERE-luciferase agonist, 22 h; activation: at 70.3 µM (top of the series).
Test [18] in a line: qHTS assay to identify small molecule antagonists of the estrogen receptor alpha (ER-alpha) signaling pathway using the BG1 cell line (AID 743080; calls by dose curve;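 further: BG1 cells stimulated with 17beta-estradiol alongside compound; nearly all actives have a fitted effect of over 25% in size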). Put shortly:
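Luminescence from a 4×ERE-luciferase reporter in BG1-Luc-4E2 cells served as read-out. Cells, pre-cultured 5 days in stripped-serum phenol-red-free medium, were exposed to compound with 17beta-estradiol co-stimulation for 21.5 h at 37 C.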

Test [19] has as its target Androgen receptor (Homo sapiens) (UniProt P10275). The test can be described thus: qHTS assay to identify small molecule agonists of the androgen receptor (AR) signaling pathway (AID 743036; active means well fitted activation curve with a large enough effect in the signal ratio in the repeat runs, with a control signal flat, not every such curve was filed as active; the % refers to the signal ratio; further: potency means the concentration at half of the fitted maximal effect). Summed up:
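In this Tox21 qHTS, 2,000 HEK293 AR-bla cells per well were incubated with compounds for 16 h at 37C and 5% CO2. Fluorescence intensity was recorded 2 h after adding LiveBLAzer B/G FRET substrate at room temperature.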

Chain of Estrogen receptor (Homo sapiens) (P03372 whole entry, looked up): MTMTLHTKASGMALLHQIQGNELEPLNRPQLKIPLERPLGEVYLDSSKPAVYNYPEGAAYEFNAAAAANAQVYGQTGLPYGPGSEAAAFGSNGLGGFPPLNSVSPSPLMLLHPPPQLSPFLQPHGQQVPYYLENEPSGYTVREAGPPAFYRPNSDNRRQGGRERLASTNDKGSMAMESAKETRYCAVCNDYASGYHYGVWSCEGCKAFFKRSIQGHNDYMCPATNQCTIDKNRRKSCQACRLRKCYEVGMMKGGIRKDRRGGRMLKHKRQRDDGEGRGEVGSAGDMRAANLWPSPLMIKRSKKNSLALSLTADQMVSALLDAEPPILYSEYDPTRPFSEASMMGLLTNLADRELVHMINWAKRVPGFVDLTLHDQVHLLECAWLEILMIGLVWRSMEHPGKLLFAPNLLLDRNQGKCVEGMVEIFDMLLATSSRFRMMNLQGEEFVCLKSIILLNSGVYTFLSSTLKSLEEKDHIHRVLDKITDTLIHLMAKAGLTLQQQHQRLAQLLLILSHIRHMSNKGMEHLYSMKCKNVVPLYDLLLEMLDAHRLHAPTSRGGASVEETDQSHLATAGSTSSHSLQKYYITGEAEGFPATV
Chain of Androgen receptor (Homo sapiens) (P10275 whole entry, looked up): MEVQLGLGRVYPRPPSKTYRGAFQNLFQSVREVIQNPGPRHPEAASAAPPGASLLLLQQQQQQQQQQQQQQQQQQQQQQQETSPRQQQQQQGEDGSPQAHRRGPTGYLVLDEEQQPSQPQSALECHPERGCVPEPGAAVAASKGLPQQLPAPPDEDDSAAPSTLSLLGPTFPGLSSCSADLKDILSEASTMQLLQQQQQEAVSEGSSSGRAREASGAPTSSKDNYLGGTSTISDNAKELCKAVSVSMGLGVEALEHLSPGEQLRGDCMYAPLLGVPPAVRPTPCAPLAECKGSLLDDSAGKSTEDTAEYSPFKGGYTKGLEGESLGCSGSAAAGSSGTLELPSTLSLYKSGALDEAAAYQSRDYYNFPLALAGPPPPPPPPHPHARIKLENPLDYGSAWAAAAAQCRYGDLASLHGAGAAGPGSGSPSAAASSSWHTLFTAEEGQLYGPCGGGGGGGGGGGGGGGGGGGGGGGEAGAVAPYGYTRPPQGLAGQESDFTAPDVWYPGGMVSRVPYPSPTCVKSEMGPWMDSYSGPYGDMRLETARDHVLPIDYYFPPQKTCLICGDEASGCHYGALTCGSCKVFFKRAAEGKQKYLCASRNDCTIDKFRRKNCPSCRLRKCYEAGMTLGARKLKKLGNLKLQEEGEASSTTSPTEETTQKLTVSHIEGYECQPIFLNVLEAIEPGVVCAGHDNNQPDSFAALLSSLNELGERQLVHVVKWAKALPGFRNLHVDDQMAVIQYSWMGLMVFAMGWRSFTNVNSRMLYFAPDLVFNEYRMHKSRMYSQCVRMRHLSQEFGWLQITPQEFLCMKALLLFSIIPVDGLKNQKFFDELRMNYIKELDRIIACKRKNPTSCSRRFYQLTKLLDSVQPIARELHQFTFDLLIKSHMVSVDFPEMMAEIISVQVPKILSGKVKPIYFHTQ
Chain of Aromatase (Homo sapiens) (P11511 whole entry, looked up): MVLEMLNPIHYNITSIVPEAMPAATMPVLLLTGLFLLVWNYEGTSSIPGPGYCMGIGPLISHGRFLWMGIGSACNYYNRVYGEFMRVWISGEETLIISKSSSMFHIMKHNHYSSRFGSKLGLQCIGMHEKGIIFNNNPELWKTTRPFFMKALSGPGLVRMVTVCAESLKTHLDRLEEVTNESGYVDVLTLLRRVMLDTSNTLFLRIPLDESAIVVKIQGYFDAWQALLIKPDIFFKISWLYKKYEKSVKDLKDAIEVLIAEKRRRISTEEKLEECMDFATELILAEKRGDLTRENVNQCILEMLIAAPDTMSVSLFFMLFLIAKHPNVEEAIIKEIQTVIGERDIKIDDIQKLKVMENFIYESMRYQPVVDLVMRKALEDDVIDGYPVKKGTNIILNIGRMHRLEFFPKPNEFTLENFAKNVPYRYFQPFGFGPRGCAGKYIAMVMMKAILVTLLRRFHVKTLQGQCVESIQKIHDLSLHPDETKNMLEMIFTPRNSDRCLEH

`CN1CCN(CCCN2c3ccccc3Sc3ccc(S(=O)(=O)N(C)C)cc32)CC1`: the Potency result (in [1]; in test [2]; in [3]; in [6]; in test [7]; with Aromatase (Homo sapiens)) was “inactive” throughout. In addition, in test [4], the Potency is 14.3 µM (active). For the same compound, in [5], the compound was called inactive.
Turning to `CN(C(=O)C(Cl)Cl)c1ccc(OC(=O)c2ccco2)cc1`, the Potency result in [1], in test [9], in test [10], in [11], in [3] and in test [12] was “inactive” in each case. Besides, the Potency entry (in test [13]; in [6]; in test [7]; with Aromatase (Homo sapiens)) was “inactive” in each case. For the same compound, the Potency in [8] was 26.6 µM (active). In addition, the call in test [5] was inactive.
With `CCC(C(=O)OCCOCCN(CC)CC)c1ccccc1` (stereo not given), the Potency result in test [1], in test [9], in [3], in [4], in [15] and in test [6] was “inactive” throughout. In addition, the Potency entry (in test [16]; in test [17]; in test [18]; in [7]; with Aromatase (Homo sapiens)) was “inactive” in each case. The Potency in [14] is 21.1 µM (active). Besides, the compound was classed as inactive in [5].
Turning to `CO/N=C1\CN(c2nc3c(cc2F)c(=O)c(C(=O)O)cn3C2CC2)CC1CN` (stereo not given), the Potency result in test [1], in [2], in test [9], in [15], in test [6] and in test [16] was “inactive” throughout. Further, the Potency result (in test [17]; in test [18]; in test [7]; with Aromatase (Homo sapiens)) was “inactive” each time.
Turning to `C=C(C)C(=O)OCCOC(=O)CC(C)=O`, the Potency result in test [1], in [8], in [14], in [9], in test [13] and in [6] was “inactive” throughout. The Potency result (in test [7]; in the test with Aromatase (Homo sapiens)) was “inactive” throughout. Further, the result in test [5] was inactive.
`NCC1CCCC(CN)C1` (stereo not given): the Potency result in [1], in test [2], in [14], in test [9], in test [10] and in test [19] was “inactive” throughout. The Potency entry in [11], in [3], in test [12], in test [4], in test [13] and in [6] was “inactive” in each case. The Potency result (in [7]; in the test with Aromatase (Homo sapiens)) was “inactive” each time. Also, in test [5], the compound was classed as inactive.
Consider `O=C(O)c1cccnc1C(=O)O`, for which the Potency result in [1], in test [8], in test [14], in test [9], in test [4] and in test [15] was “inactive” in each case. Further, the Potency result (in test [6]; in [16]; in test [17]; in test [18]; in [7]; with Aromatase (Homo sapiens)) was “inactive” in each case. The call in test [5] was inactive.
`CC(C)(C)C(=O)C(Oc1ccc(Cl)cc1)n1ccnc1` (stereo not given): the Potency entry in test [1], in test [3], in test [15], in test [6], in test [16] and in test [17] was “inactive” throughout. Also, the Potency result in [18] and in test [7] was “inactive” throughout. Further, the Potency in [8] was 13.3 µM (active); in test [14], 21.1 µM (active); in the test with Aromatase (Homo sapiens), 11.9 µM (active). In [5], the compound was called inactive.
Take `CC(=O)[C@H]1CC[C@H]2[C@@H]3C[C@H](C)C4=CC(=O)CC[C@]4(C)[C@H]3[C@@H](O)C[C@]12C`: the Potency entry in test [1], in test [9], in test [10], in [3], in [12] and in test [4] was “inactive” throughout. Moreover, the Potency entry (in [13]; in [6]; in [7]; with Aromatase (Homo sapiens)) was “inactive” in each case. In addition, the Potency in test [8] is 9.02 µM (active); in test [19], 0.0129 µM (active); in test [11], 0.0285 µM (active). The compound was classed as inactive in test [5].
As to `C(=C\c1ccccc1)/CN1CCN(C(c2ccccc2)c2ccccc2)CC1`, the Potency result (in test [1]; in test [2]; in [9]; in [6]; in test [7]; with Aromatase (Homo sapiens)) was “inactive” in each case. Also, the Potency in test [4] is 12.7 µM (active).
Consider `CC1C2CC(CC2C2CCCC(O)C2)C1(C)C` (stereo not given), for which the Potency entry in [1], in [3], in [4], in [13], in test [6] and in [7] was “inactive” each time. The Potency in [2] is 24.3 µM (active). Further, the outcome in test [5] was inactive.
`C[Si](NC1CCCCC1)(NC1CCCCC1)NC1CCCCC1`: the Potency entry in test [1], in test [3], in test [15], in [6], in test [16] and in test [17] was “inactive” throughout. The Potency entry (in test [18]; in test [7]; with Aromatase (Homo sapiens)) was “inactive” in each case. Moreover, the Potency in test [2] was 61.1 µM (active). In addition, in test [5], the compound was called inactive.
As for `NC(=O)Nc1ccc(Cl)c(Cl)c1`, the Potency result in test [1], in test [9], in test [3], in [4], in test [6] and in test [7] was “inactive” in each case. Also, in the test with Aromatase (Homo sapiens), the Potency entry is “inactive”. The Potency in test [2] and in test [14] was 60.9 µM (active) in each case. Besides, the compound was classed as inactive in test [5].
For `CCOC(=O)C(C)Oc1ccc(Oc2nc3ccc(Cl)cc3o2)cc1` (stereo not given), the Potency entry in test [1], in [9], in [11], in test [3], in [12] and in [6] was “inactive” throughout. Also, the Potency entry (in [7]; with Aromatase (Homo sapiens)) was “inactive” each time. Also, in test [14], the Potency is 61.1 µM (active). In addition, the outcome in [5] was inactive.
For the compound `O=C(OCCOCCO)c1ccccc1Nc1cccc(C(F)(F)F)c1`, the Potency result in test [1], in [2], in [9], in [3], in [13] and in [15] was “inactive” each time. In addition, the Potency result (in [6]; in test [16]; in test [17]; in test [18]; in [7]; with Aromatase (Homo sapiens)) was “inactive” throughout. For the same compound, the result in [5] was inactive.
Take `Nc1ccc(S(=O)(=O)O)cc1`: the Potency result in test [1], in [14], in [9], in test [3], in test [4] and in test [13] was “inactive” in each case. For the same compound, the Potency entry (in [15]; in test [6]; in test [16]; in test [18]; in test [7]; with Aromatase (Homo sapiens)) was “inactive” in each case. Further, the figures for the Potency in test [2] and in test [17] were 54.8 µM (active) and 38.8 µM (active), respectively. Moreover, the call in [5] was inactive.
